# Assay results: PubChem BioAssay (Tox21)
# Values without a mark were called inactive. Inconclusive results are not listed. Entries that show only a call come without a potency. Activity calls are given as the source filed them. Unless noted, calls come from the whole dose curve; as a rule, active = well fitted curve in the direction sought with a large enough effect in the repeat runs; inconclusive = weak or mixed curves; inactive = no such curve, though single readings can be large; an effect the other way counts as inactive or inconclusive.
# Assays:
# [1] = qHTS assay for small molecule agonists of the p53 signaling pathway (AID 651631; calls by dose curve; note: nearly all actives have a fitted effect of over 15% in size; note: potency is the fitted concentration of half-maximal effect)
# Summary of the method: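 Testing took place in human colorectal HCT-116 cells with stable p53RE-driven beta-lactamase. After 16 h of compound exposure at 37 °C, a FRET substrate was added and fluorescence recorded 2 h later.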
# [2] = qHTS assay for small molecules that induce genotoxicity in human embryonic kidney cells expressing luciferase-tagged ATAD5 (AID 651632); note: nearly all actives have a fitted effect of over 15% in size
# Summary of the method: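 Concentration-response screen for ATAD5 upregulation in HEK293T luciferase reporter cells; 16 hr treatment at 37C, then luminescence after 30 min with Amplite at room temperature.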
# [3] = qHTS assay for small molecule agonists of the p53 signaling pathway - cell viability (AID 651633; calls by dose curve; note: nearly all actives have a fitted effect of over 30% in size; note: potency is the fitted concentration of half-maximal effect)
# Summary of the method: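 Viability counter-read: CellTiter-Glo luminescence (30 min, room temperature) in the same p53RE-bla plates. These plates had been exposed to compounds for 16 h at 37 C.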
# [4] = qHTS assay for small molecule disruptors of the mitochondrial membrane potential - cell viability (AID 720634; calls by dose curve;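 note: human HepG2 liver cancer cells; series mostly up to about 83 µM; nearly all actives have a fitted effect of over 20% in size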)
# Summary of the method: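 In this qHTS format, HepG2 cells plated overnight were pinned with compound, incubated 1 hr, and assayed for ATP luminescence with CellTiter-Glo after m-MPI dye addition.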
# [5] = qHTS assay for small molecule disruptors of the mitochondrial membrane potential (AID 720635)
# Summary of the method: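 Mitochondrial membrane potential tracked with Mito-MPS dye, red aggregates (ex 540/em 590 nm) against green monomers (ex 490/em 535 nm). Compound treatment 1 hr at 37C, dye 30 min in HepG2.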
# [6] = qHTS assay to test for compound auto fluorescence at 590 nm (red) in HepG2 cells (AID 720674)
# Summary of the method: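 1 hr compound incubation on HepG2 cells, 37 C, 5% CO2; plate read ex 540 nm / em 590 nm; intensities reported as Rose Bengal sodium equivalents.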
# [7] = qHTS assay to test for compound auto fluorescence at 535 nm (green) in HepG2 cells (AID 720675)
# [8] = qHTS assay to test for compound auto fluorescence at 460 nm (blue) in HEK293 cells (AID 720678)
# Summary of the method: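 Blue read-out at excitation 405 nm and emission 460 nm follows overnight compound exposure of HEK293 cells at 37C in 5% CO2. Activity is given as auto fluorescence equivalency to triamterene.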
# [9] = qHTS assay to test for compound auto fluorescence at 590 nm (red) in HEK293 cells (AID 720679)
# Summary of the method: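 Red channel, Ex/Em 540/590nm; signal expressed as equivalency to Rose Bengal sodium. HEK293, 2,000 cells/well, 10% dialyzed FBS; 23 nL compound pinned after 4-5 hr attachment; overnight 37C/5% CO2 before reading.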
# [10] = qHTS assay to test for compound auto fluorescence at 535 nm (green) in HEK293 cells (AID 720680)
# [11] = qHTS assay to test for compound auto fluorescence at 460 nm (blue) in HEK293 cell free culture (AID 720681)
# Summary of the method: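 Blue fluorescence (Ex 405/Em 460 nm, triamterene-equivalent) was read immediately after pin transfer of compound or DMSO into medium (DMEM, 10% FBS) without cells.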
# [12] = qHTS assay to test for compound auto fluorescence at 535 nm (green) in HEK293 cell free culture (AID 720682)
# Summary of the method: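 DMEM + 10% FBS, cell-free; cpd or DMSO pinned in; Ex485/Em535 read; output as fluorescein-equivalent signal.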
# [13] = qHTS assay to test for compound auto fluorescence at 590 nm (red) in HEK293 cell free culture (AID 720683)
# Summary of the method: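 Red-channel autofluorescence of compounds in culture medium (DMEM, 10% FBS), no cells, measured at 540/590 nm. Rose Bengal sodium is the reference fluorophore for equivalence.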
# [14] = qHTS assay to test for compound auto fluorescence at 460 nm (blue) in HepG2 cell free culture (AID 720685)
# Summary of the method: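 Cell-free plates of MEM plus 10% FBS received 23 nL compound or DMSO vehicle; blue-channel (405/460 nm) intensity scored against triamterene as reference fluorophore.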
# [15] = qHTS assay to test for compound auto fluorescence at 535 nm (green) in HepG2 cell free culture (AID 720686)
# [16] = qHTS assay to test for compound auto fluorescence at 460 nm (blue) in HepG2 cells (AID 720687)
# Summary of the method: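 Blue-channel autofluorescence (Ex/Em 405/460 nm, triamterene-equivalent) was measured after 1 hr compound exposure at 37 C, 5% CO2. Cells were HepG2, plated overnight at 37 C in MEM plus 10% FBS.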
# [17] = molecular target: Glucocorticoid receptor (Homo sapiens) (UniProt P04150); test: qHTS assay to identify small molecule agonists of the glucocorticoid receptor (GR) signaling pathway (AID 720691; active = well fitted activation curve with a large enough effect in the signal ratio in the repeat runs, not every such curve was filed as active; the % refers to the signal ratio)
# Summary of the method: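 Measures GR pathway activation through a GRE-beta-lactamase reporter stably integrated in HeLa cells, with 18 h compound treatment at 37 C and fluorescence detection using a FRET substrate.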
# [18] = qHTS assay for small molecules that induce genotoxicity in human embryonic kidney cells expressing luciferase-tagged ATAD5 - cell viability (AID 651634; calls by dose curve; note: nearly all actives have a fitted effect of over 25% in size; note: potency is the fitted concentration of half-maximal effect)
# Summary of the method: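 15.5 hr compound or vehicle exposure of HEK293T cells expressing luciferase-tagged ATAD5 at 37C; live-cell protease activity is read by fluorescence after 30 min of CellTiter-Fluor.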
# [19] = qHTS assay to test for compound auto fluorescence at 590 nm (red) in HepG2 cell free culture (AID 720684)
# Summary of the method: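 No cells present: MEM + 10% FBS only. Compound pinned in, red label read (540/590 nm). Activity = fluorescence equivalent to Rose Bengal sodium.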
# [20] = molecular target: Glucocorticoid receptor (Homo sapiens) (UniProt P04150); test: qHTS assay to identify small molecule antagonists of the glucocorticoid receptor (GR) signaling pathway (AID 720692; active = well fitted inhibition curve with a large enough effect in the signal ratio in the repeat runs, not every such curve was filed as active; the % refers to the signal ratio)
# Summary of the method: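 Tox21 10K library screened in concentration-response for blockade of dexamethasone (5 nM final)-induced GRE-bla reporter activity in HeLa cells; 18 h treatment, fluorescence read.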
# Sequence of Glucocorticoid receptor (Homo sapiens) (P04150 whole entry, looked up): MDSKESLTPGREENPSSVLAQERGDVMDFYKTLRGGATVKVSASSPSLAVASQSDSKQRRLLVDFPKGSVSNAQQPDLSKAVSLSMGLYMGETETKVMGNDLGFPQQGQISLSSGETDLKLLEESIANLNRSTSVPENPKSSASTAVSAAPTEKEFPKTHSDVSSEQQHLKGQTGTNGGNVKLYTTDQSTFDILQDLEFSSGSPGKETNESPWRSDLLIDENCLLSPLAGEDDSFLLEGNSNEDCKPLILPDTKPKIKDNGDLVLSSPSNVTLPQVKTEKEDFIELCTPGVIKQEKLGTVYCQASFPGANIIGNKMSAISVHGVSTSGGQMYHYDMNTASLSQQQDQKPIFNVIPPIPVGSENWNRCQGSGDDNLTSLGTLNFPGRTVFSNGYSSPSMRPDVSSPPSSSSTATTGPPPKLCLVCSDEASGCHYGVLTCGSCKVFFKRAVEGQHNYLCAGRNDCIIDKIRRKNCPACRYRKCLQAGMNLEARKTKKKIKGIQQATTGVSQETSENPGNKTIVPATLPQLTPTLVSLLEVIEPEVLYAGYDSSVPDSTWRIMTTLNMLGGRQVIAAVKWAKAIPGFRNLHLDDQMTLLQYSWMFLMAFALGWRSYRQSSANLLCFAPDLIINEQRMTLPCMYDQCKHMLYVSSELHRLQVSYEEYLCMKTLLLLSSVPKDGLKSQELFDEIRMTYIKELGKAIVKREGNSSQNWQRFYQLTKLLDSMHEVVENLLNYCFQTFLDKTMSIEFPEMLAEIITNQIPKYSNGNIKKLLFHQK
structure (smiles),measurement,setting,value
C=Cc1ccc(S(=O)(=O)O)cc1,Potency,[1],inactive
same,Potency,[2],inactive
same,Potency,[3],inactive
same,Potency,[4],inactive
same,Potency,[5],inactive
same,outcome,[6],inactive
same,outcome,[7],inactive
same,Potency,[8],inactive
same,outcome,[9],inactive
same,outcome,[10],inactive
same,Potency,[11],inactive
same,outcome,[12],inactive
same,outcome,[13],inactive
same,Potency,[14],inactive
same,outcome,[15],inactive
same,Potency,[16],inactive
same,Potency,[17],inactive
Cc1cc2c(OCC(CNC(C)(C)C)OC(=O)c3ccccc3)cccc2[nH]1 (stereo not drawn),Potency,[1],inactive
same,Potency,[2],inactive
same,Potency,[3],inactive
same,Potency,[18],inactive
same,Potency,[4],inactive
same,outcome,[6],inactive
same,outcome,[7],inactive
same,Potency,[8],inactive
same,outcome,[9],inactive
same,outcome,[10],inactive
same,Potency,[11],inactive
same,outcome,[12],inactive
same,outcome,[13],inactive
same,outcome,[19],inactive
same,Potency,[14],inactive
same,Potency,[17],inactive
same,Potency,[20],inactive
CC(C)=CCC1C(=O)N(c2ccccc2)N(c2ccccc2)C1=O,Potency,[1],15 µM (active)
same,Potency,[2],inactive
same,Potency,[3],21.1 µM (active)
same,Potency,[4],inactive
same,outcome,[6],inactive
same,outcome,[7],inactive
same,Potency,[8],inactive
same,outcome,[9],inactive
same,outcome,[10],inactive
same,Potency,[11],inactive
same,outcome,[12],inactive
same,outcome,[13],inactive
same,outcome,[19],inactive
same,Potency,[14],inactive
same,outcome,[15],inactive
O=C(/C=C/c1ccc(O)c(O)c1)O[C@@H]1C[C@@](OC(=O)/C=C/c2ccc(O)c(O)c2)(C(=O)O)C[C@@H](O)[C@@H]1O,Potency,[1],inactive
same,Potency,[2],inactive
same,Potency,[3],inactive
same,Potency,[18],inactive
same,Potency,[4],inactive
same,outcome,[6],inactive
same,outcome,[7],inactive
same,Potency,[8],inactive
same,outcome,[9],inactive
same,outcome,[10],inactive
same,Potency,[11],inactive
same,outcome,[12],inactive
same,outcome,[13],inactive
same,outcome,[19],inactive
same,Potency,[14],inactive
same,Potency,[16],inactive
same,Potency,[17],inactive
same,Potency,[20],inactive
CCC1(CO)COCOC1,Potency,[1],inactive
same,Potency,[2],inactive
same,Potency,[3],inactive
same,Potency,[18],inactive
same,Potency,[4],inactive
same,outcome,[6],inactive
same,outcome,[7],inactive
same,Potency,[8],inactive
same,outcome,[9],inactive
same,outcome,[10],inactive
same,Potency,[11],inactive
same,outcome,[12],inactive
same,outcome,[13],inactive
same,outcome,[19],inactive
same,Potency,[14],inactive
same,Potency,[16],inactive
same,Potency,[17],inactive
CC(CO)CO,Potency,[1],inactive
same,Potency,[2],inactive
same,Potency,[3],inactive
same,Potency,[4],inactive
same,Potency,[5],inactive
same,outcome,[6],inactive
same,outcome,[7],inactive
same,Potency,[8],inactive
same,outcome,[9],inactive
same,outcome,[10],inactive
same,Potency,[11],inactive
same,outcome,[12],inactive
same,outcome,[13],inactive
same,outcome,[19],inactive
same,Potency,[14],inactive
same,Potency,[17],inactive
same,Potency,[20],inactive
Cc1cccc(N(C)C(=S)Oc2ccc3c(c2)CCC3)c1,Potency,[1],inactive
same,Potency,[2],inactive
same,Potency,[3],inactive
same,Potency,[4],inactive
same,outcome,[6],inactive
same,outcome,[7],inactive
same,Potency,[8],inactive
same,outcome,[9],inactive
same,outcome,[10],inactive
same,Potency,[11],inactive
same,outcome,[12],inactive
same,outcome,[13],inactive
same,outcome,[19],inactive
same,Potency,[14],inactive
same,outcome,[15],inactive
same,Potency,[16],inactive
same,Potency,[17],inactive
CCC(=O)OC,Potency,[1],inactive
same,Potency,[2],inactive
same,Potency,[3],inactive
same,Potency,[4],inactive
same,outcome,[6],inactive
same,outcome,[7],inactive
same,Potency,[8],inactive
same,outcome,[9],inactive
same,outcome,[10],inactive
same,Potency,[11],inactive
same,outcome,[12],inactive
same,outcome,[13],inactive
same,outcome,[19],inactive
same,Potency,[14],inactive
same,outcome,[15],inactive
same,Potency,[16],inactive
same,Potency,[17],inactive
CC(=O)Nc1cc(S(=O)(=O)O)cc2cc(S(=O)(=O)O)c(N=Nc3ccccc3)c(O)c12,Potency,[1],inactive
same,Potency,[2],inactive
same,Potency,[3],inactive
same,Potency,[18],30.6 µM (active)
same,outcome,[6],inactive
same,outcome,[7],inactive
same,Potency,[8],inactive
same,outcome,[9],inactive
same,outcome,[10],inactive
same,Potency,[11],inactive
same,outcome,[12],inactive
same,outcome,[13],inactive
same,outcome,[19],inactive
same,Potency,[14],inactive
same,outcome,[15],inactive
same,Potency,[16],inactive
CCCCCC[C@@H](O)C/C=C\CCCCCCCC(=O)OCC(O)CO (stereo partly drawn),Potency,[1],inactive
same,Potency,[2],inactive
same,Potency,[3],inactive
same,Potency,[18],inactive
same,Potency,[4],inactive
same,outcome,[6],inactive
same,outcome,[7],inactive
same,Potency,[8],inactive
same,outcome,[9],inactive
same,outcome,[10],inactive
same,Potency,[11],inactive
same,outcome,[12],inactive
same,outcome,[13],inactive
same,outcome,[19],inactive
same,Potency,[14],inactive
same,outcome,[15],inactive
same,Potency,[16],inactive
same,Potency,[17],inactive
Brc1cc2ccccc2c2ccccc12,Potency,[1],inactive
same,Potency,[2],inactive
same,Potency,[3],inactive
same,Potency,[18],inactive
same,Potency,[4],inactive
same,outcome,[6],inactive
same,outcome,[7],inactive
same,Potency,[8],inactive
same,outcome,[9],inactive
same,outcome,[10],inactive
same,Potency,[11],inactive
same,outcome,[12],inactive
same,outcome,[13],inactive
same,Potency,[14],inactive
same,outcome,[15],inactive
same,Potency,[16],inactive
same,Potency,[17],inactive
COc1cc(N)c(Cl)cc1C(=O)NC1CCN(CCCOc2ccc(F)cc2)CC1OC (stereo not drawn),Potency,[1],inactive
same,Potency,[2],inactive
same,Potency,[3],inactive
same,Potency,[18],inactive
same,Potency,[4],inactive
same,"fluorescence, relative to Rose Bengal",[6],0.956% [at 18.6 µM]
same,"fluorescence, % of fluorescein control",[7],-0.0882% [at 18.6 µM]
same,"fluorescence, % of triamterene",[8],-0.493% [at 18.6 µM]
same,"fluorescence, % of fluorescent control",[9],0.102% [at 18.6 µM]
same,"fluorescence, % of fluorescein",[10],0.0057% [at 18.6 µM]
same,"fluorescence, % of fluorescent control",[11],-0.0155% [at 18.6 µM]
same,activity change,[12],0.0082% [at 18.6 µM]
same,"fluorescence, % of fluorescent control",[13],0.142% [at 18.6 µM]
same,"fluorescence, % of fluorescent control",[14],-0.0728% [at 18.6 µM]
same,"fluorescence, % of fluorescein control",[15],-0.0661% [at 18.6 µM]
same,"fluorescence, % of fluorescent control",[16],0.156% [at 18.6 µM]
same,Potency,[17],inactive
same,Potency,[20],inactive
CCn1cc(C(=O)O)c(=O)c2cc(F)c(N3CCNCC3)cc21,Potency,[1],inactive
same,Potency,[2],inactive
same,Potency,[3],inactive
same,Potency,[18],inactive
same,Potency,[4],inactive
same,outcome,[6],inactive
same,outcome,[7],inactive
same,Potency,[8],inactive
same,outcome,[9],inactive
same,outcome,[10],inactive
same,Potency,[11],inactive
same,outcome,[12],inactive
same,outcome,[13],inactive
same,outcome,[19],inactive
same,Potency,[14],inactive
same,Potency,[16],inactive
same,Potency,[17],inactive
same,Potency,[20],inactive
C(=C\c1ccccc1)/c1ccccc1,Potency,[1],inactive
same,Potency,[2],inactive
same,Potency,[3],inactive
same,Potency,[4],inactive
same,outcome,[6],inactive
same,outcome,[7],inactive
same,Potency,[8],inactive
same,outcome,[9],inactive
same,outcome,[10],inactive
same,Potency,[11],inactive
same,outcome,[12],inactive
same,outcome,[13],inactive
same,outcome,[19],inactive
same,Potency,[14],inactive
same,outcome,[15],inactive
same,Potency,[16],inactive
